Mtb hypoxia inh: reduces hypoxia-regulated biosensor signal in M. tuberculosis; AID 1159583; 300,000 tested, 0.1% active; M. tuberculosis hypoxia-regulated fluorescent reporter, fluorescence; fluorescence inhibition, % (concentration not given with the values); in the data active = fluorescence inhibition mostly above about 23%, no sharp cut-off; inactive = mostly below about 17%
Sa ugtP lethal: kills S. aureus RN4220 lacking UgtP | 330,000 tested, 0.54% active | S. aureus RN4220 ugtP deletion, OD600 growth, 16 h | growth inhibition, % (no concentration beside the values) | AID 1259309; in the data active = growth inhibition above about 68%;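 also: plate controls were untreated wells for no effect and antibiotic for full effect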
RN4220 kill: kills Staphylococcus aureus RN4220 | S. aureus RN4220 growth, OD600, 16 h | inhibition, % (test concentration not listed) | 330,000 tested, 0.33% active; in the data active = inhibition above about 85%;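 also: plate controls were untreated cells for no effect and reference antibiotic for full effect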
SSB-PriA inh: blocks PriA binding to SSB C-terminal tail | 430,000 tested, 0.6% active | inhibition, % at 33 µM | AlphaScreen SSBct-PriA binding, biotinylated peptide | AID 1272365; in the data active = inhibition mostly above about 37%, no sharp cut-off; inactive = mostly below about 20%;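 also: plate controls were negative control peptide for no effect and reference peptide for full effect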
CCHF vOTU inh-1: CCHFV vOTU protease inhibition; Pep-AMC fluorescence; inhibition, % at 11.5 µM; 370,000 tested, 0.55% active; also: 0% = vehicle wells with enzyme and 100% = no enzyme wells
CCHF vOTU inh-2: confirmation of CCHF virus vOTU protease inhibitors | 1,900 tested, 17% active | Recombinant CCHFV vOTU, Pep-AMC fluorescence | shares compounds with CCHF vOTU inh-1 | inhibition, % at 11.5 µM
The depositor's hits bear a star; . = no result shown. An excerpt weighted towards active compounds, which were near 1.4% of everything screened. Rule as the data show it, unless noted: active = inhibition above about 30%; inactive = the rest.

SMILES | Mtb hypoxia inh | Sa ugtP lethal | RN4220 kill | SSB-PriA inh | CCHF vOTU inh-1 | CCHF vOTU inh-2
O=[N+]([O-])c1cnc(Sc2ccncn2)c([N+](=O)[O-])c1 | . | . | . | . | 7 | .
Cn1c(N)c(C(=O)COC(=O)c2ccc(Br)o2)c(=O)n(C)c1=O | 4 | 0 | 6 | -17 | -6 | .
O=C(Cc1ccsc1)NCc1ccsc1 | . | . | . | -5 | . | .
Cc1ccc(C)c(S(=O)(=O)/N=C2\C=C(NS(=O)(=O)c3ccccc3)C(=O)c3ccccc32)c1 | . | . | . | . | 30* | 25
Fc1ccc(/C=N/N2CCCCC2)c(F)c1 | . | . | . | . | -15 | .
O=C1/C(=C/c2ccncc2)Oc2c1ccc1c2CN(Cc2ccc3c(c2)OCO3)CO1 | . | . | . | -5 | . | .
COc1ccc(C=NNc2nnc(Cc3ccccc3)c(=O)[nH]2)cc1OC | -3 | 6 | -2 | -11 | . | .
COc1ccc(CC(=O)N2CCO[C@H](c3ccccc3)C2)cc1 | . | . | . | -1 | . | .
c1coc(-c2nc(-c3ccco3)c(-c3ccco3)nc2-c2ccco2)c1 | 1 | 15 | 9 | 43* | 35* | -14
CC(C)(C)C(=O)NCCc1ccoc1 | . | . | . | 5 | . | .
Cc1ccccc1NC(=O)CSc1nc(N)c(C#N)c(-c2cccs2)c1C#N | . | 1 | 3 | -11 | 9 | .
CC(C)N1CC2(CC(c3ccccc3F)=NO2)CN1C(=O)c1ccc(C(C)(C)C)cc1 (centres undefined) | . | . | . | . | 35* | -4
CCN(CC)S(=O)(=O)c1cc(NC(=O)CN2C(=O)NC(C)(c3ccccc3)C2=O)ccc1C (centres undefined) | 7 | -6 | -2 | -11 | 34* | 4
Cc1nn2c(nc1=O)NNC2(C)C(C)(C)C (centres undefined) | 7 | 5 | 3 | -7 | -6 | .
CCOc1ccc(NC2=CC(=O)C(=O)c3ccccc32)cc1 | . | . | . | 0 | 91* | 45*
COC(=O)c1ccccc1-c1ccc(C(c2c(C)[nH][nH]c2=O)c2c(C)[nH][nH]c2=O)o1 | 10 | 1 | 3 | 11 | 43* | -12
CC1(C)CC(=O)C2=C(C1)NC1=C(C(=O)c3ccccc31)C2c1ccc(Cl)cc1 (centres undefined) | -11 | -20 | -12 | 36 | -1 | .
O=C(NCc1ccc(Cl)c(Cl)c1)c1cc(C2CCCCN2C(=O)C2CCCCC2)on1 (centres undefined) | . | . | . | . | 31* | 5
CC/C(C)=C1\SC(N2CCN(c3ccccc3[N+](=O)[O-])CC2)=NC1=O | . | . | . | -5 | . | .
Cc1cc(C)cc(NC(=O)CN(C)CC(=O)N(CC(C)C)c2c(N)n(CC(C)C)c(=O)[nH]c2=O)c1 | 8 | 5 | 8 | -4 | 35* | -27
Cc1ccn(C(C)CC(=O)N2CCc3ccccc32)n1 (centres undefined) | 8 | 2 | 4 | -4 | -6 | .
O=[N+]([O-])c1ccc(N2CCCC2)c2ncccc12 | 24 | 3 | 6 | -6 | -5 | .
CC(C)Sc1nc2c(c(=O)[nH]1)C(c1ccc(N(C)C)cc1)C1=C(CCCC1=O)N2 (centres undefined) | . | . | . | 14 | . | .
O=C(NCc1ccc(OC(F)(F)F)cc1)C1CC(c2ccccc2C(F)(F)F)=NO1 (centres undefined) | 4 | 7 | 1 | 6 | 37* | 5
CCc1nnc(NS(=O)(=O)c2ccc(NC(=O)/C=C/c3ccccc3Cl)cc2)s1 | 7 | 14 | 5 | 7 | 35* | 5
SMILES | Mtb hypoxia inh | Sa ugtP lethal | RN4220 kill | SSB-PriA inh | CCHF vOTU inh-1 | CCHF vOTU inh-2
C[C@@H]1CN([C@H](C)CO)C(=O)c2cc(Br)cnc2O[C@H]1CN(C)C(=O)c1ccccc1 | . | . | . | . | 34* | -19
CCCCCCSC1=C(C#N)C(=O)NC2(CCCCC2)S1 | 1 | -24 | 2 | 9 | 35* | -3
COc1ccc(Cl)cc1C(=O)NCCCS(=O)(=O)N1CCN(c2ccccn2)CC1 | . | . | . | 1 | . | .
CC(=O)N1N=C(c2ccccc2)CC1c1ccccc1[N+](=O)[O-] (centres undefined) | 8 | -4 | 7 | 3 | -14 | .
O=[N+]([O-])c1ccc(C[n+]2cccc3ccccc32)cc1 | 14 | 0 | 1 | 4 | -10 | .
COc1ccc2nc(-c3ccco3)c(-c3ccco3)nc2c1 | 13 | -2 | 11 | 4 | 63* | -15
COc1cc(COC(=O)Oc2ccc(CNC(C)=O)cc2OC)c([N+](=O)[O-])cc1OC | 4 | 7 | 7 | -2 | 31* | -11
O=C(N1CCOCC1)N1CCN(c2cccc(Cl)c2)CC1 | . | . | . | 8 | . | .
O=C(Nc1nc(-c2ccccn2)cs1)c1ccc2ncsc2c1 | . | . | . | 19 | . | .
CC(NC(=O)c1nc[nH]c1C(=O)NC(Cc1ccccc1)C(=O)OC(C)(C)C)C(=O)OCc1ccccc1 (centres undefined) | 4 | 9 | 11 | . | . | .
O=S1(=O)N=C(N(CCO)/N=C/c2ccncc2)c2ccccc21 | . | . | . | . | 30* | -8
NC1=NCC(Cc2ccccc2)N1CCc1cc(C(F)(F)F)cc(C(F)(F)F)c1 (centres undefined) | 19 | -1 | -16 | . | . | .
CCN1C(=O)C(=Cc2cc(C)n(C)c2C)SC1=Nc1ccc(OC)cc1 | -2 | -4 | 1 | . | . | .
CC(NC(=O)c1nc[nH]c1C(=O)N1CCN(c2ccccc2)CC1)C(=O)OCc1ccccc1 (centres undefined) | -9 | -6 | -2 | . | . | .
Cc1ccc(NN=C2c3ccccc3-c3ccccc32)cc1 | -2 | 32 | -10 | -9 | 35* | -11
O=C(Nc1ccc2c(c1)OCCO2)c1csc2nc(-c3ccc(F)cc3)cn12 | . | . | . | -16 | . | .
CSC(=S)NN=Cc1ccc(Br)cc1 | -4 | 8 | 2 | -17 | . | .
Cc1ccc(NP(=O)(c2ccc(N(C)C)cc2NC(=O)c2cccs2)N2CCOCC2)cc1Cl (centres undefined) | 7 | 11 | 4 | -1 | 30* | -25
Oc1cc(CNCc2ccccc2)c(O)cc1CNCc1ccccc1 | 0 | -5 | 1 | -9 | 43* | -2
CCCN1C(=O)/C(=C/c2cc(C)n(C)c2C)SC1=Nc1ccc(OC)cc1 | . | . | . | 16 | -4 | .
Nc1nc(Nc2ccccc2)n[nH]1 | 15 | 2 | 3 | -14 | 32* | -22
COc1ccc(N2CCN(c3ncnc4scc(-c5ccccc5)c34)CC2)cc1 | 7 | 3 | 1 | 46* | 0 | .
Cc1ccccc1Nc1c([N+](=O)[O-])cncc1[N+](=O)[O-] | 4 | -7 | 12 | 18 | 30* | -7
COc1ccc(N/C=C2\CCc3ccccc3C2=O)cc1 | 7 | 4 | 5 | . | 34* | -12
COc1ccccc1-c1sc2cc3c(cc2c1-c1ccc(OCCN2CCCCC2)cc1)OCO3 | 16 | 12 | 0 | 14 | 8 | .
COC(=O)C1(C(=O)OC)C[C@H](/C=C/c2ccccc2)N(Cc2ccccc2OC)[C@@H]1c1ccc(F)cc1 | . | . | . | . | 31* | -6
Cc1nn(C(C)(C)C)c(C)c1C=NOC(=O)Nc1ccc(Cl)cc1 | 12 | -35 | 8 | . | . | .
O=C(Nc1cc([N+](=O)[O-])ccc1O)NC1CCS(=O)(=O)C1 (centres undefined) | 8 | 0 | 0 | 8 | 36* | -6
